The panel holds about 83,000 compounds, 20% with a hit somewhere; the sample as a whole holds those more often.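 Percent growth is the endpoint: 0 to 100 indicates growth inhibition (40 means 60% inhibition), 0 means no net growth, and negative values indicate cell death.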 Values without a mark were called inactive. The source made the active and inactive calls. The calls were made as follows: active = growth percent below 10; inactive = the rest.
These compounds were tested on HL-60(TB) leukemia (assay: NCI-60 one-dose screen, 48 h (100 = growth as untreated, 0 = no growth, -100 = all killed)). Settings: 10 µM unless noted.
Cc1cc(=O)n(C(=O)Nc2ccccc2Cl)c2cc(O)ccc12 was tested, and the growth was 107%. S=c1[nH]nc(CSc2ncnc3c2c(-c2ccccc2)cn3-c2ccc(Cl)cc2)o1 showed a growth of 101%. O=C(Cn1nnc2ccccc21)N/N=C/c1c[nH]c2ccccc12 was tested, and the growth was 31.1%. O=S(=O)(O)c1cccnc1 was tested, and the growth was 61.8%. COc1ccc(-c2nn(-c3cccc(NC(=O)c4ccc(N5CCOCC5)c(C(F)(F)F)c4)c3)cc2-c2ccncc2)cc1Cl was tested, and the growth was 38.1%. For COc1ccccc1N1CCN(CCCOc2ccc(C(=O)/C=C3/C(=O)Nc4ccccc43)cc2)CC1, the growth was 52.8%. With CCOC(=O)C1=C(c2ccccc2)N=C2SC=C(c3ccc(Cl)cc3)N2C1c1ccc(Br)cc1 (stereo not drawn) the growth was 55.2%. With COC(=O)c1c2c(c(C)[n+]([O-])c1C)C(=O)C=C(NCc1ccc(F)c(F)c1)C2=O the growth was -24% (active). CCCS(=O)(=O)Nc1ccc(F)c(C(=O)c2c[nH]c3ncc(-c4ccc(OCCCC5CCCCN5)nc4)cc23)c1F (stereo not drawn) was tested, and the growth was 97.4%. For CCOc1ccc([C@@H]2[C@@H](Oc3ccccc3)C(=O)N2c2cc(OC)c(OC)c(OC)c2)cc1, the growth was -36% (active). COc1ccc(-c2[nH]c(=S)n(C(CC3(C)NCC(=O)N3n3c(-c4ccccc4)cc(C)nc3=S)c3ccc(OC)cc3)c(=O)c2Br)cc1 (stereo not drawn) gave a growth of 59.6%. With O=C1NC(=O)/C(=C\c2ccco2)S1 the growth was 74.2%. For COc1cc(/C=C/c2cc(/C=C/c3ccc(O)c(OC)c3)n(C(=O)Nc3ccc(F)cc3)n2)ccc1O, the growth was -21.4% (active).
